Source: PubChem BioAssay
TIM10 inh: TIM10 yeast growth inhibition. S. cerevisiae TIM10 strain growth, BacTiter-Glo luminescence, 24 h. inhibition, % at 10 µM. actives 1.4% (n = 330,000);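 active = inhibition of 40% or more at the single tested concentration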;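 note: wild-type TIM10 isogenic control strain grown at permissive 25 °C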
ATG4B inhibitor: blocks human ATG4B protease cleavage of LC3 substrate; AID 504462; actives 0.51% (n = 340,000); Q9Y4P1; ATG4B cleavage of LC3-PLA2, NBD-HPC fluorescence, 1 h; inhibition, % at 8.33 µM; in the data active = inhibition above about 40%
Target sequence (Q9Y4P1 whole entry, looked up): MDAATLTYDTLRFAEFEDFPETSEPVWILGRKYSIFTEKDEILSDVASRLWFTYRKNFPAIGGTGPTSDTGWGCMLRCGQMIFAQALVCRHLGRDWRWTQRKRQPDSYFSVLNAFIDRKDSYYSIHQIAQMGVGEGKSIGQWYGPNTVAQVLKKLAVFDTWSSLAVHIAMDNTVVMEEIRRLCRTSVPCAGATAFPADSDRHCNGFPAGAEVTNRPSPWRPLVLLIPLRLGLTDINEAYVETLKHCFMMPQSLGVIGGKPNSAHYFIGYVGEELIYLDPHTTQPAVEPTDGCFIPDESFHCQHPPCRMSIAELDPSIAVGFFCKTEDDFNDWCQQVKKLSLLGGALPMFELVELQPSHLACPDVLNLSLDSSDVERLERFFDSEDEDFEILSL
tim10-1 inh: tim10-1 yeast growth inhibition; inhibition, % at 20 µM; actives 2.2% (n = 330,000); S. cerevisiae tim10-1 ts strain growth, BacTiter-Glo, 24 h;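 active = inhibition of at least 40%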;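 note: mutant grown at 25 °C; 0% = DMSO wells with yeast and 100% = wells holding no yeast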
PfHsp90 yeast 2: reduces growth (ATP signal) of yeast expressing P. falciparum Hsp90; S. cerevisiae expressing PfHsp90, BacTiter-Glo ATP, 48 h; yeast lacking PDR1 and PDR3 efflux regulators; inhibition, % at 9.4 µM; actives 0.32% (n = 310,000); AID 504621;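 active = every replicate shows inhibition above about 80%, whatever the replicate mean, limit read from the data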;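 note: 0% = DMSO neutral controls and 100% = 20 µM radicicol positive controls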
tim23-1 inh: tim23-1 yeast growth inhibition; S. cerevisiae tim23-1 growth, BacTiter-Glo luminescence, 24 h; inhibition, % at 20 µM; actives 1.3% (n = 330,000); AID 463212;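 active = growth inhibition of the mutant yeast at or above 50%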;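 note: temperature-sensitive mutant grown at 25 °C; plate controls were DMSO-treated mutant yeast for no effect and medium wells lacking yeast for full effect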
SKKanGAS inh: inhibitors of SKKanGAS S. pyogenes growth in kanamycin (SK-promoter or general growth effect) | BacTiter-Glo, 6 h | inhibition, % at 7.5 µM | actives 1.3% (n = 300,000) | AID 1662;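 active = mean replicate score, as percent of positive control median, at least 50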;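 note: strain carries kanamycin resistance gene driven by streptokinase promoter and grows in 40 µg/ml kanamycin; loss of luminescence reflects streptokinase promoter inhibition or plain growth inhibition; 0% = median of DMSO wells and 100% = positive control at its reference dose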
Numbers without * were called inactive; . = no result shown. Sampled rows, rich in hits. Any-hit rate of the full collection: about 4.7%.

SMILES | TIM10 inh | ATG4B inhibitor | tim10-1 inh | PfHsp90 yeast 2 | tim23-1 inh | SKKanGAS inh
Cc1nnc2c3ccccc3c(-c3cccc4ccccc34)nn12 | . | -10.1 | . | -1.5 | . | .
CCCCNC(=O)c1cc(S(=O)(=O)N2CCCCC2)oc1C | 10.6 | -0.6 | 0.6 | -10.5 | 16.8 | -1.8
Clc1ccc(-c2csc(N3CCc4ccccc4C3)n2)cc1 | 12.0 | 2.9 | 14.7 | 6.3 | 10.6 | 55.6*
CCOC(=O)c1sc2ncnc(NCC(c3cccs3)N(C)C)c2c1C (stereo not given) | 7.1 | -4.2 | 33.4 | 1.6 | 44.0 | 53.4*
Cc1cc(C)c2nc(SCCc3ccccc3)nc(C)c2c1 | 14.4 | -7.8 | 22.8 | -13.6 | 18.2 | 71.5*
NC(=S)N/N=C/c1c(O)c(Br)cc2oc3c(c12)CCCC3 | 24.2 | -4.4 | 19.5 | -28.5 | 20.1 | 87.0*
CCCC(=O)NNC(=O)Nc1ccccc1 | -5.5 | 20.1 | 11.1 | . | 13.6 | -14.1
COc1ccc(C2C(C(=O)N3CCOCC3)=C(C)NC3=C2C(=O)CC(C)(C)C3)cc1O (stereo not given) | -14.1 | 0.5 | 22.8 | 19.5 | -2.2 | -20.2
Cc1ccc(NC(=O)COC(=O)CN2C(=O)C3CCCCC3C2=O)cc1C (stereo not given) | -0.9 | 4.7 | -4.7 | 14.5 | 13.6 | .
COc1ccc(NC(=O)c2ccc(CN3CCN(c4ccccc4)CC3)cc2)cc1 | 5.8 | -8.2 | 13.7 | 9.5 | 15.7 | 4.9
O=C1/C(=C\c2cc(Br)cc(Br)c2O)SC(=S)N1Cc1ccccc1 | 15.4 | 21.2 | 32.0 | 26.3 | 47.3 | 78.5*
C(=N\Nc1nc(-c2ccccn2)nc2ccccc12)/c1ccccc1 | 24.4 | . | 34.3 | . | 20.0 | 98.0*
Cn1c(COc2ccccc2)nnc1SCCSc1nnc(COc2ccccc2)n1C | 4.1 | 0.7 | 10.7 | 2.6 | 17.2 | 6.0
COc1ccc(-n2cc(-c3ccc(OC)c(OC)c3)[nH]c2=S)cc1 | 3.7 | -9.6 | 11.4 | 10.0 | -2.9 | -4.9
CCOc1cc(/C=N/Nc2nc3ccccc3[nH]2)cc(Br)c1OCC(=O)N(C)C | 15.8 | -10.5 | 7.1 | . | -4.4 | 2.5
O=C(Nc1ccc(C(=O)NN2C(=O)c3ccccc3C2=O)cc1)c1ccccc1 | 8.9 | 2.2 | -3.0 | -3.9 | 2.1 | 13.0
O=S(=O)(N[C@H]1C[C@@H](NS(=O)(=O)OCC(Cl)(Cl)Cl)C2CCCCC21)OCC(Cl)(Cl)Cl (stereo not given in full) | . | -2.0 | . | 15.1 | . | 92.9*
COc1ccc(OC)c(NC(=O)C2CCN(S(=O)(=O)c3ccc4c(c3)OCCO4)CC2)c1 | 1.3 | -3.9 | 7.6 | . | 17.2 | 1.3
CCOC(=O)N1CCN(c2cc3[nH]c(=S)[nH]c3cc2F)CC1 | 3.0 | 1.7 | 9.9 | -2.4 | -9.2 | 0.1
COc1ccc(NC(=O)NC2CCCc3ccccc32)cc1OC (stereo not given) | 9.6 | 23.7 | 9.1 | 10.5 | 14.3 | 3.2
CCOC(=O)c1sc(N2C(=O)C(O)=C(C(=O)c3ccco3)C2c2cccc([N+](=O)[O-])c2)nc1C (stereo not given) | . | 11.9 | . | -22.3 | . | 65.5*
Cc1c(-c2cccc(Cl)c2)nc2ccccc2c1C(=O)OC/C(O)=C(\C#N)c1nc2ccccc2[nH]1 | -4.7 | -4.2 | 14.1 | -1.5 | 6.8 | 57.6*
NC(=S)Nc1cc2ccccc2c2ccccc12 | 29.6 | 1.7 | 34.1 | 23.3 | 35.6 | -2.8
COc1cccc(C(=O)Nc2nc(-c3ccccc3)c(-c3ccccc3)o2)c1 | 12.4 | -4.5 | 31.2 | -2.4 | -1.3 | 91.7*
O=C1/C(=C\c2cccc([N+](=O)[O-])c2O)SC(=S)N1Cc1ccccc1 | . | 46.8* | . | 3.8 | . | 19.7
SMILES | TIM10 inh | ATG4B inhibitor | tim10-1 inh | PfHsp90 yeast 2 | tim23-1 inh | SKKanGAS inh
Cc1nn(CC(O)CN2c3ccccc3Sc3ccccc32)c(C)c1Br (stereo not given) | 2.0 | 22.2 | 14.1 | . | 34.2 | 100.1*
Cc1ccc(O)c(C2=NNC(O)(C(F)(F)F)C2)c1 (stereo not given) | 8.2 | -1.2 | 10.1 | -12.8 | 17.3 | 8.6
Cc1nnc(N2C(=O)C(O)=C(C(=O)c3ccco3)C2c2cccc([N+](=O)[O-])c2)s1 (stereo not given) | 8.1 | 6.6 | -8.5 | -3.1 | 5.4 | 9.5
COC(=O)c1ccc(NC(=O)CN2CCN(c3ccc(Cl)cc3)CC2)cc1 | 12.0 | -14.4 | 4.7 | -7.7 | -17.3 | 6.5
CCOC(=O)C(=O)Nc1nc(-c2ccccc2)c(-c2ccccc2)o1 | 11.6 | -0.5 | 23.4 | 9.9 | 40.7 | 0.5
COc1cccc(CN2C(=O)C(C)Oc3ccccc32)c1 (stereo not given) | -2.2 | 5.4 | 9.9 | -10.0 | -2.9 | 10.6
O=C(c1ccc(-c2ccccc2)c(F)c1)C1CCCN(C(=O)c2cncs2)C1 (stereo not given) | -28.5 | -8.9 | -117.1 | 88.8* | -170.2 | 6.6
COc1cc(/C=N/NC(=O)CC2(C)OCCCO2)ccc1OCc1ccc(Cl)cc1Cl | 26.3 | -4.1 | 35.7 | -29.5 | 34.0 | -0.6
Cn1c(SCC(=O)NC2(C#N)CCCCC2)nnc1-c1cccnc1 | 2.1 | 1.8 | -7.6 | -6.2 | 9.8 | 54.0*
O=C(C1CC1)N1CCc2[nH]c3ccccc3c2C1 | -2.4 | -14.5 | 8.2 | . | -0.3 | 9.5
O=S(=O)(Nc1ccc(N=Nc2ccc(O)c3ccccc23)cc1)c1ccccc1 | 15.0 | 24.6 | 29.9 | 18.7 | 20.3 | 96.0*
COc1ccc(N=Nc2cc(-c3ccccc3)ccc2O)cc1 | -10.4 | 2.1 | 1.2 | 20.1 | 10.6 | 55.8*
Cc1nc2c(C(=O)NCc3ccc4c(c3)OCO4)c[nH]n2c(=O)c1Cl | -9.1 | 16.8 | 27.6 | 11.2 | 13.6 | 10.3
CCOC(=O)c1c(NC(=O)COC(=O)c2ccc(C)s2)sc2c1CC(C)(C)NC2(C)C | 20.9 | -2.8 | 24.6 | 18.5 | 27.1 | 63.4*
CCOC(=O)C(=NC(C)(C)C)NNc1cc(Cl)ccc1Cl | 13.2 | 6.7 | 26.0 | 19.6 | 25.2 | 78.5*
O=C(N/N=C/c1cc(O)ccc1Br)c1cccnc1 | 3.3 | -2.9 | -14.3 | -6.9 | 46.9 | 110.8*
O=C(Nc1nnc(-c2ccccc2)o1)c1nc2ccccc2s1 | 5.9 | -4.3 | 7.5 | -17.8 | 12.8 | 92.1*
Cc1[nH]c2ccc(F)cc2c1CCN(Cc1cccnc1)C(=S)Nc1cccc(F)c1 | 8.2 | -6.3 | -0.8 | 5.1 | 16.9 | 6.0
O=C(c1ccco1)N1CCN(c2ncnc3sc4c(c23)CCC4)CC1 | 2.3 | 22.4 | 29.3 | 4.7 | -18.9 | -3.6
CCn1cc(CNC(=O)/C=C/c2ccc([N+](=O)[O-])cc2)c(C)n1 | -2.7 | -0.9 | 7.5 | 2.3 | 15.8 | -12.5
CC1CCCCC1NC(=O)CCn1ccc2cc(S(=O)(=O)N3CCCC3)ccc21 (stereo not given) | 5.3 | -8.8 | 3.0 | -24.0 | 9.2 | 50.2*
O=C(Cc1cccs1)N/N=C/c1ccco1 | 1.1 | 8.3 | -8.3 | -7.0 | -2.2 | 76.9*
CCCCCC(=O)NC(=S)NC1C2CC3CC(C2)CC1C3 (stereo not given) | 37.9 | -2.3 | 31.1 | -23.2 | 39.6 | 83.2*
Cc1cc(C)n(CC(O)COc2ccc(F)cc2)n1 (stereo not given) | 9.6 | 6.4 | 16.4 | 8.9 | 14.9 | -4.6
